The target of experiment [1] is Cellular tumor antigen p53 (Homo sapiens) (UniProt P04637). The experiment is described as follows: Primary qHTS for small molecule compounds that upregulate eGFP-tagged delta133p53alpha (in N-terminal) cells. (AID 2060322). Also: nearly all actives have a fitted effect of over 75% in size. Also: potency is read from the fitted curve at half-maximal effect.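 As to activation: cells pre-induced with doxycycline then dosed without doxycycline; series mostly up to about 56 µM; 0% = DMSO vehicle and 100% = reference activator.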 The following applies: NCI-H358 eGFP-delta133p53alpha fluorescence, 24 h; activation: hits give high values. A digest of the protocol:
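NCI-H358 cells pre-induced 24 h with 10 ng/ml doxycycline for eGFP-delta133p53alpha, plated dox-free and exposed 24 h at 37C to titrated compounds. Fixed, Hoechst-stained; gated GFP peak intensity by laser scanning cytometry, normalized to DMSO (0%) and 57.5 uM 5-azacytidine (100%).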

The target in experiment [2] is Aldehyde dehydrogenase, mitochondrial (Homo sapiens) (UniProt P05091). The experiment is described as follows: qHTS for Inhibitors of the Aldehyde Dehydrogenase Family (ALDH2) Primary screen (AID 2061308).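 Also: plate controls were vehicle for no effect and reference inhibitor for full effect; nearly all actives have a fitted effect of over 55% in size.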
Experiment [3] concerns the target Retinaldehyde dehydrogenase 3 (Homo sapiens) (UniProt P47895). The experiment is described as follows: qHTS for Inhibitors of the Aldehyde Dehydrogenase Family (ALDH1A3) Primary screen (AID 2061315).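 Also: plate controls were DMSO vehicle for no effect and reference inhibitor for full effect.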

“And” between values parts separate entries of the source, which are not always exact repeats. Equal entries are not always repeated. Results filed as inconclusive are left out. Values without a mark were called inactive. The source made the active and inactive calls. Calls follow the shape of the dose curve; as a rule, active = well fitted curve in the direction sought with a large enough effect; inconclusive = small, poorly fitted or top-dose-only effect, or another doubt; inactive = no such curve, though single readings can be large; an effect the other way counts as inactive or inconclusive.

Potency, activation and activity change, negative = inhibition data for 24 molecules are collected here from PubChem BioAssay (NCATS).

Sequence of Cellular tumor antigen p53 (Homo sapiens) (P04637 whole entry, looked up): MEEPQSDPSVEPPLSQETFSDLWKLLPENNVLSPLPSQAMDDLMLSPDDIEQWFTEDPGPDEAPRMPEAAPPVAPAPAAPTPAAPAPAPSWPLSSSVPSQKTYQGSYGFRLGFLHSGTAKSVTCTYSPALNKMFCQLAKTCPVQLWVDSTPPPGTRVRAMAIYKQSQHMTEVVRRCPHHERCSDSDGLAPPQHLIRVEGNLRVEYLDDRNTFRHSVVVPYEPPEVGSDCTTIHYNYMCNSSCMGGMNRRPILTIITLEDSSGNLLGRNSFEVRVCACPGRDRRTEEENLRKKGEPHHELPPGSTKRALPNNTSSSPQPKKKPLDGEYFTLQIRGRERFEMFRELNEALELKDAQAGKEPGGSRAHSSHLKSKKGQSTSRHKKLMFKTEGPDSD

As to `C=C(C)[C@@H]1CC[C@]2(CO)CC[C@]3(C)[C@H](CC[C@@H]4[C@@]5(C)CC[C@H](O)C(C)(C)[C@@H]5CC[C@]43C)[C@@H]12`, the Potency in experiment [1] is 10.4 µM (active). Besides, the Potency entry in experiment [2] and in experiment [3] was “inactive” each time.
For `Cc1ccc(S(=O)(=O)Nc2cc(Cl)ccc2C(=O)Nc2nc(-c3ccccc3)cs2)cc1`, the activation in experiment [1] was 7.51%. The Potency result in experiment [2] and in experiment [3] was “inactive” in each case.
For the molecule `NC[C@@H]1O[C@@H](O[C@@H]2[C@@H](O[C@@H]3O[C@H](CO)[C@@H](O)[C@H]3O)[C@H](O)[C@@H](N)C[C@H]2N)[C@@H](N)[C@H](O)[C@H]1O`, the activation in experiment [1] is -0.893%. Also, the activity change, negative = inhibition in experiment [2] was -0.412% [at 11.2 µM]; in experiment [3], -9.15% [at 11.2 µM].
On to `COc1cc(C(C)=O)ccc1O[C@@H]1O[C@H](CO)[C@@H](O)[C@H](O)[C@H]1O`, for which, in experiment [1], the activation is -7.63%. Further, the Potency result in experiment [2] and in experiment [3] was “inactive” in each case.
In the case of `CC[N+]1(CC)CCC(=C(c2ccccc2)c2ccccc2)C1C` (configuration not stated), the activation in experiment [1] was -5.67%. The Potency result in experiment [2] and in experiment [3] was “inactive” in each case.
As to `COc1ccc(C(OC2OC(CO)C(O)C(O)C2O)C(C)O)cc1` (configuration not stated), the activation in experiment [1] was 9.82%. For the same molecule, the Potency entry in experiment [2] and in experiment [3] was “inactive” in each case.
Turning to `CC12CC34CC(O)C5C(CO)(CO)CC(=O)CC5(C)C3CC1C2C4` (configuration not stated), the activation in experiment [1] is 5.34%. Also, the Potency entry in experiment [2] and in experiment [3] was “inactive” each time.
In the case of `C/C=C/C=C/C(O)=C1/C(=O)[C@]2(C)C(=O)[C@@](C)(O)[C@H]1[C@H]([C@@]1(C)OC(=O)C(C)=C1O)[C@H]2C(=O)CC/C=C/C`, in experiment [1], the activation was -10.7%. Also, the Potency entry in experiment [2] and in experiment [3] was “inactive” throughout.
As to `C=C1C(=O)O[C@@H]2C[C@@]3(C)C[C@@H](O)C[C@H](C)C3=C[C@H]12`, the Potency in experiment [1] is 23.9 µM (active). The Potency entry in experiment [2] and in experiment [3] was “inactive” each time.
In the case of `C=C1CC[C@@H]2[C@](C)(CC[C@H](O)[C@@]2(C)CCC=C(C)C)[C@@H]1Cc1c[nH]c2ccccc12`, the activation in experiment [1] was -21.4%. In addition, the Potency result in experiment [2] and in experiment [3] was “inactive” throughout.
For `Cc1ccc2c(n1)Oc1ccc(C(C)C(=O)OCC(=O)N(C)C)cc1C2` (configuration not stated), the activation in experiment [1] is -12.6% and -10.9%. For the same molecule, the Potency result in experiment [2] and in experiment [3] was “inactive” in each case.
Consider `C[C@@]12C(=O)N(c3ccc(C(=O)Nc4cccc5cccnc45)cc3)C(=O)[C@@H]1[C@@H]1C=C[C@H]2C1`, for which, in experiment [1], the activation is 18.3%. Further, the Potency entry in experiment [2] and in experiment [3] was “inactive” in each case.
In the case of `COC(=O)C1=CO[C@@H](O[C@@H]2O[C@H](CO)[C@@H](O)[C@H](O)[C@H]2O)[C@@H]2[C@@](C)(O)[C@@H](O)C[C@]12O`, the activation in experiment [1] was -2.29%. The Potency entry in experiment [2] and in experiment [3] was “inactive” in each case.
Consider `CC1CCC2(C(=O)OC3OC(CO)C(O)C(O)C3O)CCC3(C(=O)O)C(=CCC4C5(C)CCC(OC6OC(C)C(O)C(O)C6O)C(C)(C)C5CCC43C)C2C1C` (configuration not stated), for which the activation in experiment [1] was -10.7%. Besides, the Potency result in experiment [2] and in experiment [3] was “inactive” in each case.
As to `OC[C@H]1O[C@@H](OCc2ccccc2)[C@H](O[C@@H]2OC[C@@H](O)[C@H](O)[C@H]2O)[C@@H](O)[C@@H]1O`, the activation in experiment [1] was -14.3%. In addition, the Potency entry in experiment [2] and in experiment [3] was “inactive” in each case.
On to `O=C(O[C@@H]1O[C@H](CO)[C@@H](O)[C@H](O)[C@H]1O)c1c(O)cc(O)cc1/C=C/c1ccccc1`, for which the activation in experiment [1] is -23.7%. For the same molecule, the Potency entry in experiment [2] and in experiment [3] was “inactive” in each case.
In the case of `CCC(C)(C)C1CCc2c(sc(NC(=O)c3ccc(Br)cc3)c2C#N)C1` (configuration not stated), the activation in experiment [1] was -0.333%. Moreover, the Potency result in experiment [2] and in experiment [3] was “inactive” throughout.
Turning to `CCOC(=O)[C@H](CCc1ccccc1)N[C@@H](C)C(=O)N1C2CCCCC2C[C@H]1C(=O)O` (some centres not stated), the activation in experiment [1] was -7%. In addition, the Potency result in experiment [2] and in experiment [3] was “inactive” throughout.
For the molecule `CO[C@H]1O[C@@H]2O[C@]3(C)CC[C@H]4[C@H](C)CC[C@@H]([C@H]1C)[C@@]24OO3`, in experiment [1], the activation was 10.3%. The Potency entry in experiment [2] and in experiment [3] was “inactive” in each case.
For the molecule `O=C1NC(Cc2c[nH]c3ccccc23)C(=O)NC1Cc1cnc[nH]1` (configuration not stated), the activation in experiment [1] is -5.36%. The Potency entry in experiment [2] and in experiment [3] was “inactive” each time.
Take `C=C1C(=O)OC2/C=C(\CO)CC/C=C(\C=O)CC(OC(=O)CC(C)C)C12` (configuration not stated): the Potency in experiment [1] is 14.8 µM (active). The Potency entry in experiment [2] and in experiment [3] was “inactive” throughout.
With `CC/C=C/C=C/C1(C)OC(CC(CO)OC)=CC1=O` (configuration not stated), in experiment [1], the activation was 1.79%. Besides, the Potency result in experiment [2] and in experiment [3] was “inactive” throughout.
Take `CC(C)(C)Nc1nc2cc(Cl)c(Cl)cc2nc1S(C)(=O)=O`: the Potency in experiment [1] was 3.38 µM (active). Also, the Potency result in experiment [2] and in experiment [3] was “inactive” each time.
Turning to `C=C1CC/C=C(/C(=O)O)CCC2C1CC2(C)C` (configuration not stated), the activation in experiment [1] is -4.58%. Moreover, the Potency entry in experiment [2] and in experiment [3] was “inactive” throughout.
